Results as given in the supplement of paper PMC11417369.
± gives the standard deviation of the averaged measurements. In all, about 25,000 sequences were measured (“ln(normalized median fluorescence intensity)”: median about 8.9, highest 2% from about 10 on). The list comes from a sample in which the highest values are over-represented; it also holds similar and randomly drawn sequences.

System: PfAP2-LT AP2 domain (GST-tagged)
Assay: gcPBM binding intensity (ln(normalized median fluorescence intensity)); higher = stronger DNA binding
Method in brief: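 DNA-binding domains from P. falciparum, fused to GST and produced in E. coli, were put on an Agilent 4 × 180k double-stranded probe array for 1 h in 1× PBS holding 1% milk, 0.2 mg/ml BSA, 0.5% salmon testes DNA and 0.03% Triton X-100. Probes were primer-extended, 36 bp long and drawn from intergenic genomic regions, with negative controls included. After Alexa488 anti-GST antibody detection and a 488 nm scan, binding intensity was set as the highest Masliner-normalised natural-log median intensity across replicate spots of either probe orientation.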

Row | Sequence | gcPBM binding intensity (ln)
1 | AATAAATATATATACACACCCATATATATATATATA [CACACA_site2595] | 9.73 ± 0.014
2 | TATATATATATTTATACACACACATATATTTATATA [CACACA_site8054] | 9.13 ± 0.29
3 | TAATATTTCGCACTGTGTACTGAAATATTTATATCG [XGTACX_site516] | 8.76 ± 0.36
4 | AAAATACACGCATACACACACACACCGACACATATA [CACACA_site4523] | 10.4 ± 0.28
5 | ATAAGTGTATAAAAATGTACGTGTATAAAAATATGT [XGTACX_site8235] | 9.06 ± 0.43
6 | GTGGTTGTAATGGTGGTGCATATTGTATATTATGTT | 9.515 ± 0.078
7 | TTAAACCGTGGGAGCACACACACACCCAGACACATA [CACACA_site4337] | 9.7 ± 0.31
8 | CATATATACGCATACACACACACACCCACACCCACA [CACACA_site1725] | 10.16 ± 0.05
9 | CATATTATTTATATTTGTACACAGCGATATGAAATA [XGTACX_site7717] | 8.68 ± 0.35
10 | TATAAACAGACGAAAACACACATATGTAAATATATA [CACACA_site4428] | 9.15 ± 0.44
11 | CATAGGAACATAAGTTGTACGCTATACATACAACAT [XGTACX_site1054] | 9.05 ± 0.45
12 | AAAGAAGGGAAACACACACACACACCCACAAAAAAA [CACACA_site3766] | 10.18 ± 0.099
13 | AAAAAAAACAGACACACACACAAATATATAAAAATA [CACACA_site1172] | 9.94 ± 0.35
14 | TAAAACATAAGAGACACACACACATATATATATATA [CACACA_site3643] | 10.1 ± 0.16
15 | GATACAAAATGGGGAACACACACATATATATATATA [CACACA_site9278] | 10.1 ± 0.22
16 | CCCGAACAAACAAATAAACACACAAAAAAAAATATA [CACACA_site8540] | 9.15 ± 0.47
17 | TTTAAATATTTTATAGCATGCTACCAATATGTATAT [TGCATGCA_site291] | 8.83 ± 0.52
18 | TATTGCCCTTGACACACACACATATAAATAAATATA [CACACA_site7220] | 9.34 ± 0.44
19 | TATAAAATACTGTATCGATGGGGGAGGGCGCAGGGG [TGCATGCA_negctrl_site250] | 10.4 ± 0.16

Row | Sequence | gcPBM binding intensity (ln)
20 | TATATATTATGACCACCACACACCTATACGCATAAC [CACACA_site2447] | 9.44 ± 0.085
21 | AAAATTTAATATAATGCACACATAAAAAAAAAATCA [CACACA_site7882] | 8.87 ± 0.42
22 | AAAATACCCGGACACACACACATATATATATATATT [CACACA_site6137] | 9.88 ± 0.49
23 | AGTAAAAGAAAGCACACACACATGTATTTATGTATG [CACACA_site5998] | 9.71 ± 0.42
24 | TTGTTTCAAAATTAAACACACACAAAAAAAAAAAAA [CACACA_site8856] | 8.86 ± 0.52
25 | TTACACAAGGATAAAAACATATGTATGATTATATAT [CACACA_negctrl_site654] | 8.89 ± 0.47
26 | TATATATAATATGAATGTACACAAAAAGGTAATACA [XGTACX_site6202] | 9.11 ± 0.62
27 | CTAAAATACGGACACACACACACATATATATATATA [CACACA_site6138] | 10.3 ± 0.11
28 | ATTTATATATATGTATGTACGTATGTGTGTATATGT [XGTACX_site7587] | 9.36 ± 0.35
29 | GTTGCCATCATTTGGCGTACAGTCAAAACCAAATCT [XGTACX_site1398] | 8.56 ± 0.37
30 | TTATTATTAAGACACACACACAAAAAAAAAAAAAAA [CACACA_site6805] | 9.26 ± 0.46
31 | TATAAAAAGCATAACACACACATGTCAATATATATA [CACACA_site1111] | 9.31 ± 0.35
32 | ATTTTTTTTTTTACAGTGGAACCATATTTGCTCATT [CACACA_negctrl_site940] | 8.82 ± 0.51
33 | TACATATTTATATACACACACACACGGATATTTATA [CACACA_site7239] | 9.87 ± 0.45
34 | TATTAAACTGGACACACACACACACCCATATATAAA [CACACA_site4579] | 10.15 ± 0.021
35 | TATATTATTAATTAGGGTACAAAAAAAAAATTTTTT [XGTACX_site7762] | 8.3 ± 0.48
36 | TATATTTATATATGTTGTACTCTCCAATAATATTCC [XGTACX_site4438] | 8.76 ± 0.52
37 | ATATTCTTTTTATGTGGTACTAATTTTTTTTTTTTA [XGTACX_site3791] | 8.66 ± 0.57
38 | ACACGCACATATATATAAATATATATATATATAAAT [CACACA_negctrl_site1781] | 9.6 ± 0.28

Row | Sequence | gcPBM binding intensity (ln)
39 | TTTCTTTTTTTTTTTTTTTCTGGCTTTTTCTCTTTT [TGCATGCA_negctrl_site599] | 8.69 ± 0.49
40 | CTAGCAAATACATACACACACACACCCATACATATA [CACACA_site3496] | 9.95 ± 0.18
41 | ATCAAATAATAGCAAACACACAAAAAATAAAAAAAA [CACACA_site4146] | 9.04 ± 0.47
42 | TATTGCCCTGGACACACACACATATATATATATATA [CACACA_site5389] | 10.2 ± 0.064
43 | CTAAATATATAAAAAAGTACAAAATAAATAATAATT [XGTACX_site2442] | 8.79 ± 0.46
44 | GTATATTGTACCATCACACATGTAAAACATAGATGT [CACACA_site5359] | 8.94 ± 0.43
45 | ATAAGGATCAGACACAAACACACATATATATATATA [CACACA_site558] | 10.1 ± 0.13
46 | GAGCACCAAAATATATGTACATATGATAAATGTGAA [XGTACX_site1130] | 8.96 ± 0.51
47 | AATAATAAACACAATCAAATAAAATATGAAATATAA [GTGCAC_negctrl_site307] | 8.84 ± 0.49
48 | AATGAACAGACGAGCACACACACACCCATATATATA [CACACA_site1018] | 10.1 ± 0.16
49 | TATATAAATATACACCCACACACATATATATATATA [CACACA_site9247] | 9.61 ± 0.28
50 | GGAATAACCAGACACACACACACATATAAATATGTA [CACACA_site7632] | 10.1 ± 0.41
51 | AAATAAATACTAGGCACACACACATATATATATATA [CACACA_site2079] | 10.1 ± 0.15
52 | TTTATTTTATCATTTGCACACGCACGCCCACATAAA [CACACA_site353] | 9.39 ± 0.42
53 | ACCATGAAAATATTATGTACATATGTATTATATATA [XGTACX_site408] | 8.87 ± 0.33
54 | AAATTTGGCAGACACACACACACACGCACACGCACA [CACACA_site6423] | 10.4 ± 0.33
55 | AATGGTCTTTTCAACACACGTACATAAAAATATTAT [CACACA_site2571] | 8.79 ± 0.44
56 | AACAATATATTGATATTATTTTAAGTGATTATATAT [XGTACX_negctrl_site205] | 8.57 ± 0.33
57 | AAAAAACAAAAACACACGCACACAAAAAAAAAAAAA [CACACA_site802] | 9.4 ± 0.33
